TDP1 cell CPT – qHTS for Inhibitors of human tyrosyl-DNA phosphodiesterase 1 (TDP1): qHTS in cells in presence of CPT | 420,000 compounds, 12% hits | chicken DT40 Tdp1-/-;hTDP1 cells + 20 nM CPT, ATP luminescence, 48 h | Potency, µM (doses to about 46.2 µM), usual class: inhibitors; further: nearly all actives have a fitted effect of over 55% in size
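Chicken DT40 Tdp1-/- cells stably complemented with human TDP1 were seeded at 400 cells/well in medium containing 20 nM camptothecin, exposed to pin-transferred compounds, and grown at 37 °C for at least 48 hr. Viability was read as ATP luminescence.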
TDP1 cell noCPT – qHTS for Inhibitors of human tyrosyl-DNA phosphodiesterase 1 (TDP1): qHTS in cells in absence of CPT; AID 686978, 2013; 420,000 compounds, 15% hits; DT40 Tdp1-/- hTDP1 cells, no CPT, ATP luminescence, 48 h; Potency, µM (series often up to 46.2 µM), most hits filed as inhibitors; further: nearly all actives have a fitted effect of over 55% in size
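Chicken DT40 Tdp1-/- cells stably complemented with human TDP1 were seeded at 400 cells/well with DMSO in place of 20 nM camptothecin. After compound pinning, cells grew at least 48 hr at 37 °C; viability read by CellTiter-Glo luminescence.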
TGFb SMAD3 inh – qHTS for Inhibitors of TGF-b; HepG2 CAGA-GFP TGF-b/SMAD3 reporter, GFP fluorescence, 18 h; TGF-beta stimulated, 500 pg/mL final; Potency, µM (titrated, usually from 46.1 µM), hits mostly inhibitors; 410,000 compounds, 1.2% hits; further: nearly all actives have a fitted effect of over 65% in size
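Read-out: total well GFP (ex488/em500-530) summed from mean per-cell fluorescence. Cells: HEPG2 CAGA-GFP, 1% FBS DMEM, 18 h at 37 degrees C with 500 pg/mL final TGF-beta. Unstimulated wells served as the full-inhibition control; stimulated DMSO wells = 0%.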
ATXN viability – Viability Counterscreen for Primary qHTS for Inhibitors of ATXN expression | S2 cells (HEK-293 line with an ATXN2-luciferase reporter) viability, CellTiter-Fluor protease fluorescence, 24 h | Potency, µM (doses to about 56.7 µM), actives largely listed as cytotoxic | AID 651635, 2014 | 400,000 compounds, 0.49% hits; further: nearly all actives have a fitted effect of over 40% in size
HepG2 viability – qHTS for Inhibitors of TGF-b: Cytotox Counterscreen. AID 588856, 2011. HepG2 CAGA-GFP viability, ATP luminescence, 18 h. 410,000 compounds, 0.76% hits. Potency, µM (doses to about 46.1 µM), usual class: cytotoxic
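CellTiter-Glo luminescence gave cytotoxicity after 18 hours at 37 degrees C. The cells were HepG2 CAGA-GFP in 1% FBS DMEM, stimulated with 500 pg/mL TGF-beta after compound addition. %Activity was normalised to no-cell wells (complete cell-killing) and DMSO (no toxicity), and curves were fitted and classified.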
ATXN2 expr inh – Primary qHTS for Inhibitors of ATXN expression; HEK-293 ATXN2-luciferase reporter, luminescence, 24 h; Potency, µM (series often up to 57 µM), most hits filed as inhibitors; 360,000 compounds, 0.72% hits; further: nearly all actives have a fitted effect of over 55% in size
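ATXN2-luciferase reporter cells (luciferase flanked by upstream and downstream ATXN2 gene portions) were treated 24 h at 37 °C with compounds at up to 57 uM. SteadyGlo luminescence gave expression; GF-AFC fluorescence gave viability.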
Numbers stand for hits; n = inactive; u = inconclusive; x = no result shown; ! = not confirmed by another sample. Compounds with a hit are over-represented: about 17% of the library has one in this group of screens. The call rests on the fitted dose curve; in most records, active means well fitted curve in the direction sought with a large enough effect; inconclusive means small, poorly fitted or top-dose-only effect, or another doubt; inactive means no such curve, though single readings can be large; an effect the other way counts as inactive or inconclusive.

SMILES	TDP1 cell CPT	TDP1 cell noCPT	TGFb SMAD3 inh	ATXN viability	HepG2 viability	ATXN2 expr inh
O=C(NCCc1ccccc1)c1ccc(Cn2c(SCc3ccccc3F)nc3cccnc32)cc1	16µM	18µM	n	x	n	x
COc1ccc2c(c1)c1nnc(SC)nc1n2Cc1ccccc1	10µM	11µM	x	x	x	x
CS(=O)(=O)c1ccc(Cl)c(NC(=O)CCl)c1	5.8µM	10.3µM	n	u	n	u
COc1cccc(C(=O)Nc2cc(NC(=O)c3ccco3)ccc2OC)c1	18µM	u	n	n	n	n
CCC(=O)NC(=S)Nc1ccc(NC(=O)COc2ccc(Cl)cc2Cl)cc1	16µM	8.2µM	u	u	n	n
O=C(COc1ccc2ccccc2c1)NCCn1ccc2ccccc21	u	20.6µM	n	n	n	n
CCCCOC(=O)C(C#N)c1nc2ccccc2nc1N1CCN(Cc2ccc3c(c2)OCO3)CC1 (stereo unspecified)	16.4µM	18.4µM	n	n	n	n
CC(C)CCn1c(Oc2ccccc2F)nc2c1c(=O)n(C)c(=O)n2C	18.4µM	u	n	u	n	n
C/C=C1\COC(C(=O)NCCN2CCOCC2)(C(F)(F)F)C=C1C=C1CCCCC1 (stereo unspecified)	x	x	u	x	n	x
CCC1CN(C(=O)NCc2ccc(C)cc2)c2cc(C)ccc2O1 (stereo unspecified)	23.1µM	14.6µM!	u	n	n	n
O=C(c1ccc(-c2cccc(Cl)c2)o1)N1CCN(c2ccc([N+](=O)[O-])cc2)CC1	u	20.6µM	n	n	n	n
Cn1ncc2c(N3CCN(c4ccccc4F)CC3)ncnc21	u	23µM	n	n	n	n
CC(C)OC(=O)N(C)C[C@@H]1OCc2ccccc2-c2c(n(C)c3ccccc23)C(=O)N([C@@H](C)CO)C[C@H]1C	n	n	n	n	n	n
Cc1cccc(C)c1NC(=O)C(c1ccccc1F)n1c(=O)c(-c2ccccc2)nc2ccccc21 (stereo unspecified)	u	21µM	x	x	x	x
Cc1cc(S(=O)(=O)c2ccc([N+](=O)[O-])cn2)ccc1Br	0.326µM	0.326µM	u	x	n	u
CSc1ccc(COC(=O)CCS(=O)(=O)c2ccc(C)cc2)cc1	n	n	n	n	n	n
Cc1ccc(CN2CCN(CCCn3cnc4c(OCc5ccccc5)ncnc43)CC2)cc1	23.1µM	u	u	u	n	u
CN(C)c1ncc(CN2CCC(CO)(CCCc3ccccc3)CC2)s1	n	u	n	n	n	x
CCOC(=O)c1ccc(NC(=O)c2c(N3CCCC3=O)c3cc(OC)ccc3n2C)cc1	x	x	n	n	n	n
Cc1ccc(S(=O)(=O)N2CCCC2)cc1C(=O)NCc1ccccc1CN1CCCC1	n	n	n	n	n	x
Cc1cc(C)c(NC(=O)Cn2nnc3sc4c(c3c2=O)CCC(C(C)(C)C)C4)c(C)c1 (stereo unspecified)	15µM	21µM	n	n	n	n
CCOC(=O)Cc1cn(C(=O)OC(C)(C)C)c2ccccc12	u	u	u	n	n	n
CCCCN1C(=N)N([C@@H](CCC)CN2CCC[C@H]2CN2C(N)=NC[C@@H]2Cc2ccccc2)C[C@H]1[C@H](C)CC	13µM	11.6µM	n	n	n	n
O=C(COc1ccccc1F)NCC(c1ccco1)N1CCCC1 (stereo unspecified)	n	n	n	n	n	n
CCNc1ccc(C(=O)OCC(=O)N(Cc2ccccc2)C(C)(C)C)cc1[N+](=O)[O-]	14.6µM	u	n	n	n	n
SMILES	TDP1 cell CPT	TDP1 cell noCPT	TGFb SMAD3 inh	ATXN viability	HepG2 viability	ATXN2 expr inh
Cc1noc(C)c1CN1C(=O)c2ccccc2C1=O	n	n	n	n	n	n
O=S1(=O)CC(O)C(N=Nc2c(O)n(Cc3ccccc3)c3ccccc23)C1 (stereo unspecified)	16µM	12µM	n	n	n	n
COc1ccc(-c2cc(C3C4C=CCC(C)C4C(=O)N3Cc3ccccc3)ccc2F)cc1 (stereo unspecified)	x	x	n	x	n	x
COc1ccc(-c2c(-c3ccc4c(c3)OCO4)noc2C)cn1	u	11.2µM!	n	n	n	n
C#Cc1cccc(NC(=O)C2CCN(C(C)=O)CC2)c1	n	n	n	n	n	n
COc1cc2ncc3c(-c4ccccc4)nn(CC(=O)NC4CCCCC4)c3c2cc1OC	14.6µM	14.6µM	n	n	n	n
COc1ccc(Nc2c3c(nc4ccccc24)CCCC3)cc1OC	u	u	u	n	n	u
O=C(Nc1ccc(Oc2ccccc2)cc1)C1CC1	20.6µM	18.4µM	n	n	n	n
COc1ccc(C(=O)COC(=O)c2cc(=O)c3ccccc3o2)cc1	n	n	n	n	n	n
O=C(CCc1nc2ccccc2c(=O)[nH]1)Nc1cc(C(F)(F)F)ccc1N1CCOCC1	u	u	n	n	n	n
COc1cc2c(cc1OC)C(COc1ccc([N+](=O)[O-])cc1)NCC2 (stereo unspecified)	n	n	n	n	n	n
CCc1ccc2c(Cl)c(C(=O)N/N=C/c3c[nH]c4ccccc34)sc2c1	21µM	u	u	n	n	n
O=C(CSc1nc(C2CCCCC2)nc2ccccc12)NCc1ccco1	u	20.6µM	n	n	n	n
O=C(CN(C(=O)c1csnn1)c1cccc(Cl)c1)NC1CCCCC1	n	n	n	n	n	n
COc1ccc(/C=C/c2nc3cc(-c4ccccc4)ccc3o2)cc1O	9.2µM	9.2µM	n	n	n	n
COc1ccccc1N1CCN(c2c3c(nc4nncn24)CCC3)CC1	n	n	x	x	n	x
CCCN1CCc2[nH]c(=S)[nH]c(=O)c2C1	n	n	n	n	n	n
CCOc1ccc(-c2nc(C#N)c(N3CCN(C)CC3)o2)cc1	n	n	n	n	n	n
Cc1ccc(C(CCNC(C)c2cccs2)c2ccco2)cc1 (stereo unspecified)	u	18.4µM	u	u	n	u

Bioassay records as filed in PubChem.
